The structures appear in SMILES notation. Several values for one entry are separate records, joined by “and”; a condition that tells them apart may be missing. Equal entries are not always repeated. Inconclusive results are not listed. Unmarked numbers belong to inactive results. Activity calls are given as the source filed them. Calls come from the whole dose curve; as a rule, active = well fitted cell-killing curve with a large enough effect; inconclusive = small, poorly fitted or top-dose-only effect; inactive = flat fitted curve, though single readings scatter.

A short description of this experiment: Cell Viability - N2a (AID 540).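 Note: plate controls were DMSO alone for no effect and tamoxifen control for full effect; nearly all actives have a fitted effect of over 45% in size.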 Conditions: N2a mouse neuroblastoma cell viability; at 92.2 µM (top of the series). From the text: NIH Chemical Genomics Center [NCGC]
NIH Molecular Libraries Screening Centers Network [MLSCN]
National Institutes of Environmental Health Sciences [NIEHS]
National Toxicology Program [NTP]
We have developed a 1536-well cell-based assay for quantitative high throughput screening (qHTS) against a number of cell lines to determine in vitro cytotoxicity of small molecules. This particular assay uses the N2a cell line which is derived from mouse neuroblastoma.
NCGC Assay Protocol Summary:
The CellTiter-Glo luminescent cell viability assay (Promega) is a homogeneous method to measure the number of viable cells in culture. The end point readout of this assay is based on quantitation of intracellular ATP, an indicator of metabolic activity, using the luciferase reaction. Luciferase catalyzes the oxidation of beetle Luciferin to oxyluciferin and light in the presence of ATP. The luminescent signal is proportional to amount of ATP present.
Using the CellTiter-Glo luminescent cell viability assay, the amount of cellular ATP was measured in the N2a cell line with complete culture medium following compound treatment for 40 hours. The assay was performed in opaque white Kalypsys 1536-well plates. In the screen, tamoxifen and doxorubicin were used as positive controls. Library compounds were measured for their ability to cause acute toxicity in the cell line, as reflected by a decrease in intracellular ATP levels, in a concentration-dependent manner. […] AC50 values were determined from concentration-response data modeled with the standard Hill equation.
qHTS protocol for CellTiter Glo N2a cellular assay
[Step] [Parameter] [Value] [Description]
1. Reagent; 5 uL; 1500 N2a cells/well
2. Time; 5 hr; 37 °C incubation
4. Controls; 23 nL; Tamoxifen 0.34 uM to 100 uM & Doxorubicin 0.02 nM to 100 uM
5. Time; 40 hr; 37 °C incubation
6. Reagent; 5 uL; CellTiter Glo reagent
7. Time; 20 min; Room Temperature
8. Detection; Luminescence; Viewlux plate reader
Keywords: cell viability, cytotoxicity, N2a cell line, luminescence, NTPHTS, NTPHTS_NCGC, NIEHS, EPA, DSSTox, MLSMR, MLSCN, NIH Roadmap, qHTS, NCGC
For `CCCCCCCC(=O)O`, the activity change, negative = cytotoxicity was -0.485% and -3.97%. Turning to `CC(C)=O`, the activity change, negative = cytotoxicity is -2.26%. On to `CC1=C2[C@@H]([C@H](C)CC[C@H]2/C=C(\C)C(=O)O)[C@H](O)C1`, for which the activity change, negative = cytotoxicity was 6.2%.

On to `O=C(O)CCC(=O)C(=O)O`, for which the activity change, negative = cytotoxicity was 6.48%.

On to `IC(I)I`, for which the activity change, negative = cytotoxicity was -10.4%. Then `CCCCCCCC/C=C\CCCCCCCC(=O)O`, with -2.98%; and `CC1=C(/C=C/C(C)=C/C=C/C(C)=C/CO)C(C)(C)CCC1`, with -116% (active); and `CCCCC/C=C\C/C=C\CCCCCCCC(=O)O`, with -28.9%.

With `CCOc1ccc2c(c1)C(C)=CC(C)(C)N2`, the activity change, negative = cytotoxicity was -9.52%. For `Cc1ccccc1`, the activity change, negative = cytotoxicity was 5.04% and 4.17%. In the case of `CC(O)CO` (centres undefined), the activity change, negative = cytotoxicity was -4.29% and -9.5%. Then `O=S(=O)(O)O`, with -3.09% and 7.28%; and `Nc1ccn([C@H]2CS[C@@H](CO)O2)c(=O)n1`, with -5.31%; and `CCOC(C)=O`, with 9.44%.

The record behind these values is PubChem BioAssay (NCATS).
